# Records with an inconclusive call do not appear. Entries that show only a call come without a potency. Values without a mark were called inactive. Activity calls are given as the source filed them. The call rests on the fitted dose curve; in most records, active means well fitted inhibition curve with a large enough effect in the signal ratio in the repeat runs, with a control signal flat; inconclusive means weak or mixed curves, or effect the other way; inactive means flat fitted curve, though single readings scatter; the % refers to the signal ratio.
# Molecular target: D(2) dopamine receptor (Homo sapiens) (UniProt P14416)
# Test: Dopamine D2 receptor (DRD2) small molecule antagonists, cell-based qHTS assay (AID 1963595)
# Details: HEK293-DRD2 cAMP HTRF antagonist mode; series mostly up to 92.4 µM
# Source text: National Center for Advancing Translational Sciences [NCATS]
# Division of Preclinical Innovation [DPI]
# U.S. Environmental Protection Agency [EPA]
# National Institutes of Environmental Health Sciences [NIEHS]
# National Toxicology Program [NTP]
# U.S. Food and Drug Administration [FDA]
# DRD2 is the D2 subtype of the dopamine receptor, which is coupled to Gi subtype of G protein-coupled receptor. This G protein-coupled receptor inhibits adenylyl cyclase activity. The DRD2-HEK293 cell line stably expressing D2 dopamine receptor can be used for screening agonists and antagonists of interactions between D2 and its ligands. The Hek293-DRD2 cAMP assay is based on HTRF technology. It measures changes of cAMP accumulation in response to Gi coupled GPCR activation or inhibition.
# Tox21 Assay Protocol Summary:
# DRD2-Hek293 cells were dispensed at 600 cells/3uL/well in 1536-well white plates using a Multidrop Dispenser. After the assay plates were incubated at a 37 C/5% CO2 incubator for 24 h, 1 uL of Ro20-1724 at final concentration of 0.1 mM was transferred to the assay plate by a Flying Reagent Dispenser. Following Ro20-1724 addition, 23 nL of compound dissolved in DMSO, positive controls or DMSO only was added to the assay plates via Wako pintool station. The assay plates were incubated at room temperature for 10 min. Next, 1 uL of mixture of NKH477 (final concentration at 200 nM) and quinpirole (final concentration at 12 nM) was added into the plates. After the assay plates were incubated at room temperature for an additional 30 min, 2.5 ul/well of cAMP-d2 and 2.5 ul/well of anti-cAMP-cryptate were added respectively into the assay plates using a Flying Reagent Dispenser. The plates were incubated at room temperature for 1 h. The fluorescence intensity in the plates was measured at 340 nm excitation and 665 & 620 nm emission by an Envision plate reader.
# Potency means the concentration at half of the fitted maximal effect.
# Sequence of D(2) dopamine receptor (Homo sapiens) (P14416 whole entry, looked up): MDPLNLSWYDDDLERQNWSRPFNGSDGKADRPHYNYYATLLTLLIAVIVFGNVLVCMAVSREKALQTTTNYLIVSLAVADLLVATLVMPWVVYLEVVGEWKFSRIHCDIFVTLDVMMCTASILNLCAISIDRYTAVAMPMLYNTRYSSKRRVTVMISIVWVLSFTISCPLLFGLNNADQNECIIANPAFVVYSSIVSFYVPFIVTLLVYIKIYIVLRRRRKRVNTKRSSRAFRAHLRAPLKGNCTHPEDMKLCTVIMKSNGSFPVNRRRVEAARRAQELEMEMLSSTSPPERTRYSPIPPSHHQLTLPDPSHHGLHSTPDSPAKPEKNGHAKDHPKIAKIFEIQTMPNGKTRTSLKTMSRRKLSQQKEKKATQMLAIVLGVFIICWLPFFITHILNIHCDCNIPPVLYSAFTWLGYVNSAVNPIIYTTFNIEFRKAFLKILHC
Compound,Potency,"activity change, negative = inhibition"
Oc1ccc(C2CNCCc3c2cc(O)c(O)c3Cl)cc1 (stereo not given),inactive,
ClC(Cl)(Br)Br,inactive,
CC(=O)Nc1ccc(N)cc1,inactive,
Cc1cc(=O)oc2cc(O[C@@H]3SC[C@@H](O)[C@H](O)[C@H]3O)ccc12,inactive,
NC(=O)CC[C@@H]1NC(=O)[C@H](Cc2ccccc2)NC(=O)[C@H](Cc2ccc(O)cc2)NC(=O)CCSSC[C@@H](C(=O)N2CCC[C@H]2C(=O)N[C@@H](CCCN=C(N)N)C(=O)NCC(N)=O)NC(=O)[C@H](CC(N)=O)NC1=O,inactive,
N=C(N)c1ccc(OCCCOc2ccc(C(=N)N)cc2)cc1,inactive,
O=C(O)C(O)[C@H](O)[C@@H](O)[C@H](O)[C@H](O)CO (stereo not given in full),inactive,
C[C@]1(Cn2ccnn2)[C@H](C(=O)O)N2C(=O)C[C@H]2S1(=O)=O,inactive,
COC(=O)c1ccc(I)cc1S(=O)(=O)NC(=O)Nc1nc(C)nc(OC)n1,inactive,
c1ccc([C@H]2CN3CCSC3=N2)cc1,inactive,
CCCCCCCCCCCCc1ccc(O)cc1,61100 nM (active),
CN=C(NC#N)Nc1ccc(C2=NNC(=O)CC2C)cc1 (stereo not given),inactive,
CCOc1ccccc1N,inactive,
OC(CCN1CCCC1)(c1ccccc1)C1CCCCC1 (stereo not given),inactive,
CC(C)CCCCCCOC(=O)CCCCC(=O)OCCCCCCC(C)C,inactive,
CO[Si](OC)(OC)OC,inactive,
CCN(CC)CCNC(=O)c1cc(Cl)c(N)cc1OC,1680 nM (active),
COc1cc(CNC(=O)CCCC/C=C/C(C)C)ccc1O,inactive,
Nc1ccc(C(=O)O)c(O)c1,inactive,
CCCCCCCC,inactive,

Compound,Potency,"activity change, negative = inhibition"
C=CC(C)(C)O,inactive,
C=CC(=O)OCCCCCCCCCC,inactive,
CC1(c2ccccc2)OC(C(=O)O)=CC1=O (stereo not given),inactive,
NC(=O)NS(=O)(=O)c1ccc(N)cc1,inactive,
N#CC1(N)CCCCC1,inactive,
Cc1occc(=O)c1OC(=O)C(C)C,inactive,
CC/C=C\CCOC(=O)c1ccccc1O,inactive,
C=CCON/C(CCC)=C1\C(=O)CC(C)(C)C(C(=O)OC)=C1O,inactive,
CN1CCN(CC(=O)N2c3ccccc3C(=O)Nc3cccnc32)CC1,,3.87% [at 8.38 µM]
[O-][n+]1cccc(/C(Cl)=N/OC[C@@H](O)CN2CCCCC2)c1,inactive,
CN=C(N)NC(=O)Nc1c(C)cccc1C,inactive,
CC[C@H]1OC(=O)[C@H](C)[C@@H](O[C@H]2C[C@@](C)(OC)[C@@H](O)[C@H](C)O2)[C@H](C)[C@@H](O[C@@H]2O[C@H](C)C[C@H](N(C)C)[C@H]2O)[C@](C)(OC)C[C@@H](C)C(=O)[C@H](C)[C@@H](O)[C@]1(C)O,inactive,
CC1CCc2cc(F)cc3c(=O)c(C(=O)O)cn1c23 (stereo not given),inactive,
CN1CCCN=C1COC(=O)C(O)(c1ccccc1)C1CCCCC1 (stereo not given),inactive,
CCCCCCOC(=O)CCCCC(=O)OCCCCCC,inactive,
Cc1cc(F)ccc1-c1cc(N2CC[C@@H](O)[C@H]2CO)ncc1N(C)C(=O)C(C)(C)c1cc(C(F)(F)F)cc(C(F)(F)F)c1,inactive,
Cc1cc(-n2nc3ccc(Cl)cc3n2)c(O)c(C(C)(C)C)c1,inactive,
O=CN1CCCCC1,inactive,
O=C(CCCN1CCC(O)(c2ccc(Br)cc2)CC1)c1ccc(F)cc1,188 nM (active),
CCCCCCCCCCCCCCN(C)C,,-0.238% [at 18.9 µM]

# Source: PubChem BioAssay (Tox21)
